Data taken from paper PMC11102866, “Nucleosome-bound NR5A2 structure reveals pioneer factor mechanism by DNA minor groove anchor competition”.
Changes are numbered by the printed parent chain. In names and notes the source's numbering stands.

Experiments:
[1] = target: NR5A2 wild type;histone octamer (Homo sapiens;, UniProt O00482;C0HKE1;Q6ZWY9;P84244;P62806 1-541;2-130;2-126;2-136;2-103, |); assay: SeEN-seq (EMSA of nucleosome library followed by sequencing); 0.8 uM human NR5A2; 20 mM Tris-HCl pH 7.5, 120 mM NaCl, 1 mM MgCl2, 10 uM ZnCl2, 1 mM DTT, 100 ug/ml BSA, room temperature, 30 min; 0.1 uM nucleosome library; high values mean tight binding
[2] = target: mouse Nr5a2 wild type;histone octamer (Mus musculus;, UniProt P45448;C0HKE1;Q6ZWY9;P84244;P62806 1-560;2-130;2-126;2-136;2-103, |); assay: SeEN-seq (EMSA of nucleosome library followed by sequencing); 1.2 uM mouse Nr5a2; 20 mM Tris-HCl pH 7.5, 120 mM NaCl, 1 mM MgCl2, 10 uM ZnCl2, 1 mM DTT, 100 ug/ml BSA, room temperature, 30 min; 0.1 uM nucleosome library; high values mean tight binding

B1: 106 (nucleosome)
DNA 1: ATCCTGGAGAATCCCGGTGCCGAGGCCGCTCAATTGGTCGTAGACAGCTCTAGCACCGCTTAAACGCACGTACGCGCTGTCCCCCGCGTTTTAACCGCCAAGGGGATTTCAAGGCCATCTCCAGGCACGTGTCAGATATATACATCCTGTGAT
DNA 2: ATCACAGGATGTATATATCTGACACGTGCCTGGAGATGGCCTTGAAATCCCCTTGGCGGTTAAAACGCGGGGGACAGCGCGTACGTGCGTTTAAGCGGTGCTAGAGCTGTCTACGACCAATTGAGCGGCCTCGGCACCGGGATTCTCCAGGAT
modifications: reconstituted with mouse histones H2A, H2B, H3.3 and H4
binding signal [1]: 1.84 log2 enrichment (bound/unbound, relative to Widom 601) | binding signal [2]: 1.23 log2 enrichment (bound/unbound, relative to Widom 601)

B2: 112 (nucleosome)
DNA 1: B1 DNA 1 with T109A, A111T, A112C, G113C, G114C, C115T, T118A, C119G, T120G
DNA 2: B1 DNA 2 with A34C, G35C, A36T, G39A, C40G, C41G, T42G, T43A, A45T
modifications: reconstituted with mouse histones H2A, H2B, H3.3 and H4
binding signal [1]: 0.87 log2 enrichment (bound/unbound, relative to Widom 601) | binding signal [2]: 0.753 log2 enrichment (bound/unbound, relative to Widom 601)

B3: 111 (nucleosome)
DNA 1: B1 DNA 1 with T109A, A111T, A112C, G113C, G114T, C116A, T118G, C119G, T120C, C122A
DNA 2: B1 DNA 2 with G32T, A34G, G35C, A36C, G38T, C40A, C41G, T42G, T43A, A45T
modifications: reconstituted with mouse histones H2A, H2B, H3.3 and H4
binding signal [1]: 1.01 log2 enrichment (bound/unbound, relative to Widom 601) | binding signal [2]: 1.02 log2 enrichment (bound/unbound, relative to Widom 601)

B4: 109 (nucleosome)
DNA 1: B1 DNA 1 with T109A, A111T, A112T, G113C, G114A, C115A, C116G, A117G, T118C, T120A
DNA 2: B1 DNA 2 with A34T, A36G, T37C, G38C, G39T, C40T, C41G, T42A, T43A, A45T
modifications: reconstituted with mouse histones H2A, H2B, H3.3 and H4
binding signal [1]: 0.938 log2 enrichment (bound/unbound, relative to Widom 601) | binding signal [2]: 0.719 log2 enrichment (bound/unbound, relative to Widom 601)

B5: 108 (nucleosome)
DNA 1: B1 DNA 1 with T109A, A111T, A112C, G113A, G114A, C115G, C116G, A117C, T118C, C119A
DNA 2: B1 DNA 2 with G35T, A36G, T37G, G38C, G39C, C40T, C41T, T42G, T43A, A45T
modifications: reconstituted with mouse histones H2A, H2B, H3.3 and H4
binding signal [1]: 0.869 log2 enrichment (bound/unbound, relative to Widom 601) | binding signal [2]: 0.815 log2 enrichment (bound/unbound, relative to Widom 601)

B6: 107 (nucleosome)
DNA 1: B1 DNA 1 with T109A, C110T, A111C, G113A, C115G, A117C, T118A
DNA 2: B1 DNA 2 with A36T, T37G, G39C, C41T, T43G, G44A, A45T
modifications: reconstituted with mouse histones H2A, H2B, H3.3 and H4
binding signal [1]: 0.733 log2 enrichment (bound/unbound, relative to Widom 601) | binding signal [2]: 0.834 log2 enrichment (bound/unbound, relative to Widom 601)

B7: 110 (nucleosome)
DNA 1: ATCCTGGAGAATCCCGGTGCCGAGGCCGCTCAATTGGTCGTAGACAGCTCTAGCACCGCTTAAACGCACGTACGCGCTGTCCCCCGCGTTTTAACCGCCAAGGGGATTACTCTCAAGGCCACAGGCACGTGTCAGATATATACATCCTGTGAT
DNA 2: ATCACAGGATGTATATATCTGACACGTGCCTGTGGCCTTGAGAGTAATCCCCTTGGCGGTTAAAACGCGGGGGACAGCGCGTACGTGCGTTTAAGCGGTGCTAGAGCTGTCTACGACCAATTGAGCGGCCTCGGCACCGGGATTCTCCAGGAT
modifications: reconstituted with mouse histones H2A, H2B, H3.3 and H4
binding signal [1]: 0.939 log2 enrichment (bound/unbound, relative to Widom 601) | binding signal [2]: 0.962 log2 enrichment (bound/unbound, relative to Widom 601)

B8: 1 (nucleosome)
DNA 1: ATCTCAAGGCCACCCGGTGCCGAGGCCGCTCAATTGGTCGTAGACAGCTCTAGCACCGCTTAAACGCACGTACGCGCTGTCCCCCGCGTTTTAACCGCCAAGGGGATTACTCCCTAGTCTCCAGGCACGTGTCAGATATATACATCCTGTGAT
DNA 2: ATCACAGGATGTATATATCTGACACGTGCCTGGAGACTAGGGAGTAATCCCCTTGGCGGTTAAAACGCGGGGGACAGCGCGTACGTGCGTTTAAGCGGTGCTAGAGCTGTCTACGACCAATTGAGCGGCCTCGGCACCGGGTGGCCTTGAGAT
modifications: reconstituted with mouse histones H2A, H2B, H3.3 and H4
binding signal [1]: 6.41 log2 enrichment (bound/unbound, relative to Widom 601) | binding signal [2]: 5.85 log2 enrichment (bound/unbound, relative to Widom 601)

B9: 2 (nucleosome)
DNA 1: B8 DNA 1 with T4C, C5T, A6C, G8A, C10G, A12C, C13A
DNA 2: B8 DNA 2 with G141T, T142G, G144C, C146T, T148G, G149A, A150G
modifications: reconstituted with mouse histones H2A, H2B, H3.3 and H4
binding signal [1]: 6.87 log2 enrichment (bound/unbound, relative to Widom 601) | binding signal [2]: 5.51 log2 enrichment (bound/unbound, relative to Widom 601)

B10: 12 (nucleosome)
DNA 1: ATCCTGGAGAATCCTCAAGGCCAGGCCGCTCAATTGGTCGTAGACAGCTCTAGCACCGCTTAAACGCACGTACGCGCTGTCCCCCGCGTTTTAACCGCCAAGGGGATTACTCCCTAGTCTCCAGGCACGTGTCAGATATATACATCCTGTGAT
DNA 2: ATCACAGGATGTATATATCTGACACGTGCCTGGAGACTAGGGAGTAATCCCCTTGGCGGTTAAAACGCGGGGGACAGCGCGTACGTGCGTTTAAGCGGTGCTAGAGCTGTCTACGACCAATTGAGCGGCCTGGCCTTGAGGATTCTCCAGGAT
modifications: reconstituted with mouse histones H2A, H2B, H3.3 and H4
binding signal [1]: 4.6 log2 enrichment (bound/unbound, relative to Widom 601) | binding signal [2]: 4.25 log2 enrichment (bound/unbound, relative to Widom 601)

B11: 13 (nucleosome)
DNA 1: B10 DNA 1 with T15C, C16T, A17C, G19A, C21G, A23C, G24A
DNA 2: B10 DNA 2 with C130T, T131G, G133C, C135T, T137G, G138A, A139G
modifications: reconstituted with mouse histones H2A, H2B, H3.3 and H4
binding signal [1]: 4.51 log2 enrichment (bound/unbound, relative to Widom 601) | binding signal [2]: 3.55 log2 enrichment (bound/unbound, relative to Widom 601)

B12: 102 (nucleosome)
DNA 1: ATCCTGGAGAATCCCGGTGCCGAGGCCGCTCAATTGGTCGTAGACAGCTCTAGCACCGCTTAAACGCACGTACGCGCTGTCCCCCGCGTTTTAACCGCCAAGGGTCAAGGCCACTAGTCTCCAGGCACGTGTCAGATATATACATCCTGTGAT
DNA 2: ATCACAGGATGTATATATCTGACACGTGCCTGGAGACTAGTGGCCTTGACCCTTGGCGGTTAAAACGCGGGGGACAGCGCGTACGTGCGTTTAAGCGGTGCTAGAGCTGTCTACGACCAATTGAGCGGCCTCGGCACCGGGATTCTCCAGGAT
modifications: reconstituted with mouse histones H2A, H2B, H3.3 and H4
binding signal [1]: 0.685 log2 enrichment (bound/unbound, relative to Widom 601) | binding signal [2]: 0.658 log2 enrichment (bound/unbound, relative to Widom 601)

B13: 103 (nucleosome)
DNA 1: B12 DNA 1 with T105G, C106T, A107C, G109A, C111G, A113C, C114A
DNA 2: B12 DNA 2 with G40T, T41G, G43C, C45T, T47G, G48A, A49C
modifications: reconstituted with mouse histones H2A, H2B, H3.3 and H4
binding signal [1]: 0.782 log2 enrichment (bound/unbound, relative to Widom 601) | binding signal [2]: 0.764 log2 enrichment (bound/unbound, relative to Widom 601)

B14: 105 (nucleosome)
DNA 1: B1 DNA 1 with T109C, C110A, A112G, G114C, C116A, A117G
DNA 2: B1 DNA 2 with T37C, G38T, C40G, T42C, G44T, A45G
modifications: reconstituted with mouse histones H2A, H2B, H3.3 and H4
binding signal [1]: 1.55 log2 enrichment (bound/unbound, relative to Widom 601) | binding signal [2]: 1.09 log2 enrichment (bound/unbound, relative to Widom 601)

B15: 104 (nucleosome)
DNA 1: B7 DNA 1 with T108C, C110A, T111G, C112G, T113C, G118T, C120T, A121C
DNA 2: B7 DNA 2 with T33G, G34A, C36A, A41G, G42C, A43C, G44T, A46G
modifications: reconstituted with mouse histones H2A, H2B, H3.3 and H4
binding signal [1]: 1.03 log2 enrichment (bound/unbound, relative to Widom 601) | binding signal [2]: 0.764 log2 enrichment (bound/unbound, relative to Widom 601)
